Hits are enriched below; roughly 7.4% of the tested compounds scored in any of these assays.
SMN2 splice enh = enhancers of SMN2 splice variant expression; HEK293 SMN2-luciferase splicing reporter, luminescence, 30-36 h; Potency, µM (highest dose often 46.1 µM), inactives show at the highest dose activity change, positive = activation, usual class: activators; actives 2.8% (n = 210,000); note: % of control where 0% means no effect; nearly all actives have a fitted effect of over 55% in size
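HEK293 cells carry an SMN2 […]–luciferase reporter in which exon 7 inclusion puts luciferase in frame. Cells were plated 10-12 h before compound addition, then incubated 30-36 h at 37C. ONE-Glo luminescence was read; sodium butyrate at 4.5 mM final served as control.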
ELG1 genotox = inducers of genotoxicity in HEK293T ELG1-luciferase cells; HEK293T ELG1-luciferase reporter, luminescence, 16 h; Potency, µM (top dose mostly 46 µM), for the others: top-dose activity change, positive = activation, most hits filed as activators; actives 1.3% (n = 330,000); note: % of control where 0% means no effect; nearly all actives have a fitted effect of over 60% in size
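Screening used a luciferase reporter fused to human ELG1 in HEK293T cells. Luminescence was read on a CCD plate imager after 16 hr exposure and 30 min ONE-Glo incubation.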
NPC1 promoter act = activators of NPC1 promoter | Huh7 NPC1 promoter luciferase reporter, 24 h | AID 485313 | actives 2.4% (n = 320,000) | Potency, µM (highest dose often 9.22 µM), for the others: top-dose activation, hits mostly activators; note: % of control where 0% means no effect; nearly all actives have a fitted effect of over 60% in size
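Luciferase expression driven by the NPC1 promoter was measured in stably transfected Huh7 cells after a 24 h compound incubation, using a luciferase reagent and a luminescence read.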
FLuc modulator = inhibits or activates purified firefly luciferase, miR-21 counter-screen; purified FLuc, Km substrates, luminescence inhibition; Potency, µM (highest dose often 57.5 µM), without a hit: top-dose activity change, negative = inhibition, most hits filed as inhibitors; AID 588342; P08659; actives 6.9% (n = 360,000);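 note: plate controls were vehicle for no effect and reference inhibitor for full effect; nearly all actives have a fitted effect of over 55% in size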
Target sequence (P08659 whole entry, looked up): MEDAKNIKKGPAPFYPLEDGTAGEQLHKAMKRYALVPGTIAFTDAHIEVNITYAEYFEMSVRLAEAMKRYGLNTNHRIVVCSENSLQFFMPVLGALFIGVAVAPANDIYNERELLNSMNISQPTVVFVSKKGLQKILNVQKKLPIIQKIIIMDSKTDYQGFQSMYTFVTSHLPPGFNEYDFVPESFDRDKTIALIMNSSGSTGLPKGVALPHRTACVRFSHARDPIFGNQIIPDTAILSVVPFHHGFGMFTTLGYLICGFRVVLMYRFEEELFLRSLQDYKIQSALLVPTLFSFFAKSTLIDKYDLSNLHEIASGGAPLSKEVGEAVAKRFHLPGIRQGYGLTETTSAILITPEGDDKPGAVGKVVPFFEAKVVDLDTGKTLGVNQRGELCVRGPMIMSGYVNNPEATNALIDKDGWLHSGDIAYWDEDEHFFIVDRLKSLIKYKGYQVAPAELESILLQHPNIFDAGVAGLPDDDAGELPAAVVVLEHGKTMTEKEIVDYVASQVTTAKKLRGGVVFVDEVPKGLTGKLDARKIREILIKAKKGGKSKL
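Purified P. pyralis luciferase, 10 nM final, with Km-level 10 uM D-luciferin and 10 uM ATP in 50 mM Tris acetate pH 7.5, 10 mM Mg acetate, 0.01% Tween-20, 0.05% BSA; 6-point qHTS titration about 60 µM downward; luminescence read.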
Rab9 promoter act = activators of Rab9 promoter; actives 2.8% (n = 320,000); Potency, µM (doses to about 9.22 µM), for inactives: at the top dose activation, negative = inhibition, hits mostly activators; Huh7 Rab9 promoter-luciferase reporter, luminescence, 24 h; note: % of control where 0% means no effect; nearly all actives have a fitted effect of over 60% in size
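Huh7 cells stably carrying a Rab9 promoter-luciferase reporter, 1500 cells per well in OP-MEM I with 10% FBS, treated with compound 24 hours at 37C. Luciferase activity read by luminescence after 10 minutes with Amplite reagent.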
The depositor's hits bear a star; ? = inconclusive; / = not tested or not shown; [ ] = another dose, or the depositor's remark. Calls come from the whole dose curve; as a rule, active = well fitted curve in the direction sought with a large enough effect; inconclusive = small, poorly fitted or top-dose-only effect, or another doubt; inactive = no such curve, though single readings can be large; an effect the other way counts as inactive or inconclusive. Potency is the fitted concentration of half-maximal effect.

SMILES | SMN2 splice enh | ELG1 genotox | NPC1 promoter act | FLuc modulator | Rab9 promoter act
COC1CCCCC1Nc1cccc(SC)c1 (centres undefined) | -12% | 4% | -2% | 0% | -2%
O=C(c1cc(-c2ccco2)nc2ccccc12)N1CCCC(C(F)(F)F)C1 (centres undefined) | / | -1% | 0% | ? | 3%
O=C(O)c1cc(-c2ccccc2)on1 | 0% | 0% | -3% | 0% | 2%
COc1ccc(/C=C2\N=C(C(C)(C)C)OC2=O)c(OC)c1 | / | -1%[9.26 µM] | -1% | ? | 2%
CCOc1ccc(/C=N/Nc2ccccn2)cc1 | 1.6µM* | 2.3µM* | 1.3µM* | 1.2µM* | 0.5µM*
CNC(=O)c1csc(-c2ccc(Cl)cc2)n1 | 24% | ? | 11% | ? | ?
CC(O)C(=O)N/N=C/c1cccc2ccccc12 (centres undefined) | 43% | -1% | -3% | -15% | -2%
CC(C)CCN(C(=O)c1csnn1)C(C(=O)NC1CCCC1)c1ccc(F)cc1 (centres undefined) | / | 1% | 7% | 19µM* | -3%
O=C(O)c1cc(-c2ccco2)nc2ccccc12 | 9% | 4% | 14% | 21µM* | 6%
Cc1nn(-c2ccccc2)c(C)c1/C=N/N1CCN(Cc2ccccc2)CC1 | -18% | / | -2%[46.1 µM] | / | -12%[46.1 µM]
CNS(=O)(=O)c1ccc(NC(=O)c2ccc(Cl)cc2Cl)cc1 | -9% | 0% | -4% | -13% | 3%
Cc1cc(C(=O)Nc2cccnc2)no1 | 4% | 4% | 0% | -2% | -1%
O=C(NC(=S)Nc1ccc(Br)cn1)c1cncc(Br)c1 | 12% | 2% | 6% | -5% | -3%
Clc1ccc(CNCc2cccs2)c(Cl)c1 | -1% | -1% | 0% | -16% | 1%
O=C(Nc1nc2c(s1)CCCC2)c1ccc(Br)s1 | ? | ? | 2.8µM* | 1.5µM* | 0.5µM*
CCc1cc(C)cc(OCCNC(=O)c2cncc(Br)c2)c1 | -16% | -1% | -1% | 3% | -2%
COc1ccc(S(=O)(=O)N2CCN(C(=O)/C=C/c3ccco3)CC2)cc1 | / | -2% | -1% | 6% | -4%
CN(C)c1ccc(N=Nc2ccc(S(=O)(=O)O)cc2)c2ccccc12 | 6% | -8% | -1% | 17µM* | 2%
CCN(CC)c1ccc(NC(=O)c2cncc(Br)c2)cc1 | ? | 7% | ? | 17µM* | ?
Cc1ccc(-c2cc(C(=O)NCc3cccnc3)no2)cc1 | 22% | 13µM* | ? | 11µM* | ?
COc1cc2cc3c(N)c(C(=O)Nc4sc(C)c(C)c4C#N)sc3nc2cc1OC | -16% | 3% | -2% | -12% | 0%
COc1ccc(-n2c(C)cc(C(=O)CCl)c2C)cc1 | 0% | ? | -19% | -9% | -38%
CN(C1CCCCC1)S(=O)(=O)c1ccc(-c2ccccn2)s1 | / | -3% | -3% | -1% | -5%
Cc1ccc(/C=C/C(=O)c2ccc(O)cc2)cc1 | / | 17% | 19% | 2.1µM* | ?
Cc1cc(NC(=O)CN2C(=O)c3cccnc3Sc3ccccc32)ccc1Br | / | / | / | -19% | /
SMILES | SMN2 splice enh | ELG1 genotox | NPC1 promoter act | FLuc modulator | Rab9 promoter act
O=C(Nc1ccc2nc3n(c(=O)c2c1)CCCCC3)C(=O)N1CCN(c2ccc(F)cc2)CC1 | / | -14% | -3% | -16% | -2%
Cc1ccc(-c2nc(Nc3cccc(O)c3)c3ccccc3n2)cc1 | / | -8% | 2% | 21µM* | -7%
S=C(N/N=C/c1ccc(Cl)cc1)N1CCOCC1 | 29% | ? | 29% | ? | 29%
COc1ccc(Nc2nc(N)nc(CSc3nncn3C)n2)cc1 | 19% | 21µM* | 17% | 15µM* | ?
COc1ccccc1CNC(=O)C1CCCN(c2nc3ccccc3n3cccc23)C1 (centres undefined) | / | / | / | -6% | /
CC(C)(C)SCCNC(=O)c1ccccc1 | 30% | 15% | ? | ? | 3.2µM*
Cc1ccc(Nc2nc(N)nc(CCl)n2)c(C)c1 | / | -17% | -37% | 11µM* | -49%
N#Cc1ccccc1N=Cc1ccc(Br)cc1 | -2% | 3% | 0% | 1.5µM* | 0%
CC(C)(C)C1CCC(OC(=O)CN2CCCCC2)CC1 (centres undefined) | / | 10% | 21% | 19µM* | 15%
Oc1c(C=C2N=c3ccccc3=N2)sc(=S)n1-c1ccccc1 | -24% | 0% | -5% | -8% | -3%
Cc1cccc(NC(=S)Nc2ccccn2)c1 | / | 12% | 22% | ? | ?
O=C(COC(=O)c1ccccc1[N+](=O)[O-])NC(=O)c1ccccc1 | / | 6% | -1% | 17µM* | -6%
O=C(Nc1ccccc1)N1CCC(c2ccccc2)C1 (centres undefined) | 18µM* | ? | 1.6µM* | 12µM* | 1.8µM*
Cc1ccc(CSc2nc3cccnc3n2Cc2ccc(C(=O)NC3CCCCC3)cc2)cc1 | / | / | / | 0.34µM* | /
O=C(CCCc1ccccc1)Nc1cccc(C(=O)O)c1 | 1.6µM* | 0% | 0.32µM* | 0.38µM* | 0.25µM*
COc1ccc(Oc2ncc3nc(CCc4ccccc4)c(=O)n(CCC#N)c3n2)cc1 | -21% | / | / | / | /
CC(=O)Nc1ccc(OC(=O)CC2SC(=O)NC2=O)cc1 (centres undefined) | 4% | 1% | 1% | -4% | -1%
Cc1cccc(Oc2nc3c(C)cccn3c(=O)c2/C=C(\C#N)c2nc3ccccc3s2)c1 | 2% | / | / | 0% | /
Cc1noc2ncnc(N3CCCC(C(=O)Nc4cccc(C(F)(F)F)c4)C3)c12 (centres undefined) | / | / | / | 4% | /
CC1(C)CC(=O)C=C(c2ccc(-c3ccccc3)cc2)C1 | / | ? | 2.8µM* | ? | ?
N#C/C(=C/c1cccs1)c1ccccn1 | / | ? | 2.8µM* | 12µM* | 4.5µM*
Cc1cc(C(=O)N/N=C/c2c(C)[nH]c3ccccc23)n[nH]1 | / | -2% | 2% | ? | -4%
COc1ccc(C2CC2/C(C)=N/OC(=O)c2cccs2)cc1 (centres undefined) | 11% | 1% | 0% | 24µM* | 0%
Nc1c(C(=O)c2ccccc2)sc2nsc(SCCN3CCCC3)c12 | / | 8% | -4% | 24µM* | 23%
CC(=O)OCc1nc2ccccc2s1 | -5% | ? | 14% | 5.4µM* | 15%
N#CC1=C(N)Oc2c(oc(CO)cc2=O)C1c1ccsc1 (centres undefined) | -5% | -3% | 3% | 0% | -3%[1.84 µM]
Cc1ccc2oc(=O)c3cc(C(=O)N(Cc4ccccc4)C(C)C)sc3c2c1 | -4% | / | / | 5% | /
CCOC(=O)c1ccc(NC(=O)c2nn(C)cc2Br)cc1 | 24% | 21µM* | ? | 6.7µM* | ?

Bioassay records: PubChem, National Center for Advancing Translational Sciences (NCATS)
